Rows were chosen to be rich in hits. Some 0.82% of all compounds tested hit in one or more screens of this group.
DUSP3 inh – inhibitors of human VHR1 phosphatase (DUSP3) | P51452 | recombinant VHR phosphatase, pNPP absorbance | actives 0.52% (n = 290,000) | inhibition, % at 13.3 µM; in the data active means inhibition above about 50%
Target sequence (P51452 whole entry, looked up): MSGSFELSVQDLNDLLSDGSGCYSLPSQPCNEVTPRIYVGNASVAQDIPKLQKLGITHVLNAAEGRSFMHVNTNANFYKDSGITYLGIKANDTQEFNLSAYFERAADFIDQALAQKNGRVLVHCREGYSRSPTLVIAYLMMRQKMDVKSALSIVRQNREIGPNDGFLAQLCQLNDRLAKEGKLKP
PrPC surface inh – cell surface PrPC inhibition, primary TR-FRET screen; AID 720596; P04156; TR-FRET read-out; actives 0.43% (n = 370,000); inhibition, % at 13.8 µM; in the data active means inhibition above about 24%; further: 0% = median of the test wells and 100% = reference compound wells
TcdB inh – blocks C. difficile toxin B glycohydrolase activity | P18177 | TcdB glycohydrolase enzymatic assay, plate reader | inhibition, % at 9.99 µM | actives 0.24% (n = 350,000); in the data active means inhibition above about 10%
* hit, by the source's call; · = not tested or not shown.

SMILES | DUSP3 inh | PrPC surface inh | TcdB inh
O=C1C(SCCO)=C(SCCO)C(=O)c2ccccc21 | · | 65* | -5
C[C@@H]1CN([C@H](C)CO)C(=O)c2cc(C#Cc3ccncc3)cnc2O[C@H]1CN(C)CC1CCOCC1 | · | · | 0
NCCNC(=O)c1c(NC(=O)c2ccccc2)sc2c1CCCC2 | 54* | -3 | 1
Cc1cc(NCCN)nc2ccccc12 | 14 | -8 | ·
C[C@@H]1CN([C@@H](C)CO)S(=O)(=O)c2ccc(/C=C/c3ccccc3)cc2O[C@H]1CN(C)C(=O)NC1CCCC1 | · | · | -1
C[C@@H]1CN([C@H](C)CO)C(=O)c2cc(NC(=O)Nc3ccccc3)ccc2O[C@@H](C)CCCCO[C@@H]1CN(C)Cc1ccc(Cl)c(Cl)c1 | · | · | -2
CC(C(=O)O)N(C(=O)c1ccccc1)c1ccc(F)cc1 (configuration not stated) | 53* | 0 | 7
C[C@@H]1CN([C@H](C)CO)C(=O)c2cc(NS(=O)(=O)c3ccc(Cl)cc3)ccc2O[C@@H]1CN(C)Cc1ccncc1 | · | · | -1
O=C(/C=C/c1ccco1)NC(=S)Nc1ccccc1N1CCCC1 | 56* | -1 | ·
C[C@@H]1CCCCO[C@@H](CN(C)C(=O)Nc2ccc(C(F)(F)F)cc2)[C@H](C)CN([C@@H](C)CO)C(=O)c2cc(NS(C)(=O)=O)ccc2O1 | · | · | 1
O=C(Nc1ccc(O)cc1)C1CCCN1S(=O)(=O)c1ccc(F)cc1 (configuration not stated) | 6 | -2 | 10*
O=C(Nc1cc(S(=O)(=O)N2CCCCC2)ccc1O)c1ccccc1NS(=O)(=O)c1ccc(F)cc1 | -1 | 7 | 2
CC(C)NC(=O)N(C)C[C@@H]1Oc2ccc(NS(=O)(=O)c3ccc(F)cc3)cc2CC(=O)N([C@@H](C)CO)C[C@@H]1C | · | · | -1
COc1ccc(CC(=O)OCC(=O)NC2CCCCCC2)cc1OC | · | 5 | 3
CCC1CCCCN1CCCNC(=O)c1nn(C)c2c1CS(=O)(=O)c1ccccc1-2 (configuration not stated) | 7 | -5 | -7
Cc1ccccc1/C=N/Nc1nc2ccccc2[nH]1 | -5 | -1 | 1
C[C@@H]1CN([C@@H](C)CO)C(=O)Cc2cc(NC(=O)CCCN(C)C)ccc2O[C@H]1CN(C)C | · | · | 1
C[C@@H]1CN([C@@H](C)CO)C(=O)c2cc(C#CCN(C)C)cnc2O[C@@H]1CN(C)C(=O)Nc1cccc(F)c1 | · | · | 0
Cc1nn(C2CC(O)C(O)C(CO)O2)c(=O)[nH]c1=O (configuration not stated) | · | -3 | 13*
Cc1ccc(C(=O)NCCCNC(=O)c2ccco2)cn1 | 56* | -4 | 1
O=C(NO)c1cc(OCC(F)(F)F)ccc1OCC(F)(F)F | 23 | 12 | ·
CC1CCCCN1CCCNC(=O)c1nn(C)c2c1CS(=O)(=O)c1ccccc1-2 (configuration not stated) | 59* | -4 | 0
CN(C)c1ccc(Nc2nc(N)c3ccccc3n2)cc1 | 0 | 14 | 1
Cc1ccc(C)c(N2CCN(C(=O)c3ccc(Cn4c(=O)[nH]c5ccccc5c4=O)cc3)CC2)c1 | 51* | -4 | ·
Cc1c(C)n(C)c2ccc(C(=O)NCCCN3CCCCC3C)cc12 (configuration not stated) | 78 | -4 | -1
SMILES | DUSP3 inh | PrPC surface inh | TcdB inh
CC(C)CC#Cc1cnc2c(c1)C(=O)N([C@@H](C)CO)C[C@H](C)[C@@H](CN(C)C(=O)c1ccccc1F)O2 | · | · | -1
COc1ccc(-c2ccc(CCC(=O)O)n2-c2ccccc2OC)cc1 | 19 | 9 | -1
CC1(C)CC(=O)C(C=Nc2ccc(O)cc2)=C(O)C1 | 32 | -10 | 32*
C[C@H]1CN([C@@H](C)CO)C(=O)c2cccc(NC(=O)Nc3ccc(F)cc3)c2O[C@H]1CN(C)CC1CCCCC1 | · | · | 0
C=C1C(=O)O[C@H]2C[C@H]1[C@@H](OC(C)=O)C/C(C)=C/CC/C(C)=C\CC[C@]2(C)O | · | 38* | 3
COc1ccccc1-c1ccc([C@H]2[C@@H](CO)N(C(=O)C3CCOCC3)[C@H]2C#N)cc1 | · | · | 0
CCSc1nnc(NC(=O)C2CC2c2ccccc2)s1 (configuration not stated) | -5 | -6 | 12*
CO[C@@H]1CN(C)C(=O)c2cc(NC(=O)CC(F)(F)F)ccc2OC[C@@H](C)N(S(=O)(=O)c2cn(C)cn2)C[C@@H]1C | · | · | 1
CC(=O)N(C)C[C@@H]1Oc2cc(-c3ccccc3)ccc2S(=O)(=O)N([C@H](C)CO)C[C@H]1C | · | · | 0
CCC(=O)N1CC2(C1)CN(CC1CCOCC1)[C@@H](CO)c1c2c2ccc(OC)cc2n1C | · | · | -10
CCc1[nH]nc(C(=O)N2CCCC(C(=O)c3cccc(C(F)(F)F)c3)C2)c1C (configuration not stated) | 52* | 12 | 1
Cc1ccc(S(=O)(=O)N(C)C[C@H]2Oc3ccc(NC(=O)C4CC4)cc3CC(=O)N([C@@H](C)CO)C[C@@H]2C)cc1 | · | · | 0
O=C(COc1ccc2ccccc2c1)NNC(=O)Cc1ccccc1 | 1 | 4 | 0
CCC(=O)Nc1ccc2c(c1)OC[C@H](C)N(C(=O)NC(C)C)C[C@H](C)[C@H](OC)CN(C)C2=O | · | · | 13*
Cc1ccc2nc3c(cc(C(=O)NC4CCCCC4)c(=N)n3C3CCCCC3)c(=O)n2c1 | 12 | -17 | 0
COc1ccc(NC(=O)c2cc3ccccc3[nH]2)cc1 | 13 | -6 | 0
CCCC(=O)N1CCN(c2ccc(NC(=O)c3cc4ccccc4o3)cc2Cl)CC1 | 28 | 22 | ·
COc1ccc2cc(CNCCOCCOCCNCc3ccc4cc(OC)ccc4c3)ccc2c1 | · | 32* | 2
Cn1c(=O)c(C(=O)NCc2ccc(Cl)cc2)c(O)c2ccccc21 | 30 | -1 | 0
CCc1c(C)sc(NC(=O)Cn2nc(C)c([N+](=O)[O-])c2C)c1C(N)=O | 53* | 5 | ·
CCC(C)C(=O)Nc1nc(C)c(-c2csc(Nc3cc(Cl)ccc3OC)n2)s1 (configuration not stated) | 27 | -2 | 0
COc1cccc(-c2ccc([C@H]3[C@H]4CN(C(=O)C5CCCCC5)CC(=O)N4[C@H]3CO)cc2)c1 | · | · | 1
Cc1noc(C)c1NC(=O)Nc1ccc2c(c1)CC(=O)N([C@@H](C)CO)C[C@@H](C)[C@H](CN(C)S(=O)(=O)c1ccc(Cl)cc1)O2 | · | · | 1
O=C(C[C@H]1C=C[C@@H](NS(=O)(=O)c2ccccc2)[C@@H](CO)O1)N1CCN(c2ccccc2)CC1 | · | · | 2
Nc1ccc2c(c1)Nc1ccccc1CC2 | 26 | 6 | 15*
OCCCCNCc1ccc(OCc2ccccc2Cl)cc1 | 14 | -6 | ·
CCOc1ccc(S(=O)(=O)NCc2ccccc2)cc1C(N)=O | 23 | 8 | 6
COC(C(=O)Nc1ccnn1C1CCN(C(=O)c2ccc(C)cc2)CC1)c1ccccc1 (configuration not stated) | 51* | 2 | 0
COc1ccccc1NC(=O)N[C@H]1C=C[C@H](CC(=O)N2CCC(Cc3ccccc3)CC2)O[C@H]1CO | · | · | -3

Screening data from PubChem.
